For orientation: AC50 means the midpoint of the concentration-response curve, whichever way the signal moves.

Our source for the outcome and AC50 values is PubChem BioAssay (EPA / NIEHS).

Assay [1] is described as follows: ATG_TCF_b_cat_CIS: Attagene CIS-FACTORIAL HepG2 Assay for human T-Cell-Factor with beta-catenin (TCF/b-cat) (AID 2282965). To be noted: HepG2 TCF/beta-catenin cis-reporter transcription, actives raise or lower the signal. The essentials:
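Measured: reporter mRNA in HepG2 transiently transfected with cis-promoter reporter units, 24 h after chemical addition. Fitting was bidirectional, DMSO as negative control.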

Assay [2] is described as follows: ATG_TAL_CIS: Attagene CIS-FACTORIAL HepG2 Assay for human TAL Basal Promoter (AID 2282966).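 Further: background control endpoint measuring basal TAL promoter reporter mRNA not a specific factor.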 To be noted: HepG2 Attagene cis-factorial TAL promoter reporter; actives raise or lower the signal. The procedure, abridged: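 Readout: reporter mRNA, fluorescence by CE. System: HepG2, transient multi-reporter transfection, endogenous TF activity. Exposure: 24 h. Analysis: bidirectional, DMSO-normalized; background control.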

Assay [3] can be described thus: ATG_TGFb_CIS: Attagene CIS-FACTORIAL HepG2 Assay for human Transforming Growth Factor (TGF) (AID 2282967). As to conditions: HepG2 Attagene CIS TGFb reporter, mRNA transcription; actives raise or lower the signal. The essentials:
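Bidirectional fitting relative to DMSO gave the endpoint. Underlying data: reporter mRNA from HepG2 cells carrying transiently transfected cis-regulated reporter constructs, harvested 24 h after dosing and analyzed by RT-PCR and capillary electrophoresis.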

A short description of assay [4]: ATG_VDRE_CIS: Attagene CIS-FACTORIAL HepG2 Assay for human Vitamin D Receptor Element (VDRE) (AID 2282968). To be noted: HepG2 VDRE cis-reporter transcription, actives raise or lower the signal. The essentials: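 Reporter mRNA induction, quantified by capillary electrophoresis of fluorescently labelled RT-PCR products, was read 24 h after dosing HepG2 cells carrying transiently transfected cis-regulated reporter units; gain or loss relative to DMSO.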

Assay [5] concerns the target Nuclear receptor subfamily 1 group I member 3 (Homo sapiens) (UniProt Q14994). Nature of the assay: ATG_CAR_TRANS: Attagene TRANS-FACTORIAL HepG2 Assay for human Constitutive Androstane Receptor (CAR) (AID 2282969; active means hit-call score of the fitted dose curve at least 0.9, where 1 is the maximum;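 further: activators raise reporter mRNA above DMSO so AC50 marks induction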). To be noted: HepG2 Attagene TRANS-FACTORIAL CAR reporter. The procedure, abridged: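 Readout is reporter mRNA induction, quantified by fluorescent primer extension and capillary electrophoresis after RT-PCR. Cells were HepG2 transiently carrying chimeric NR-Gal4 constructs with GAL4-UAS reporters, treated for 24 h; activity scored upward from DMSO.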

In assay [6] the target is Estrogen receptor (Homo sapiens) (UniProt P03372). Briefly: ATG_ERa_TRANS: Attagene TRANS-FACTORIAL HepG2 Assay for human Estrogen Receptor alpha (ERa) (AID 2282970; active means hit-call score of the fitted dose curve at least 0.9, where 1 is the maximum). To be noted: HepG2 Attagene TRANS ERa GAL4 reporter, mRNA. The essentials: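 Transactivation via ERa-Gal4 chimera in HepG2; 24 hour incubation; reporter mRNA detected by fluorescence RT-PCR and capillary electrophoresis.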

For assay [7], the target named is X-box-binding protein 1 (Homo sapiens) (UniProt P17861). Briefly: ATG_Xbp1_CIS: Attagene CIS-FACTORIAL HepG2 Assay for human X-box Binding Protein 1 (XBP1) (AID 2282972). To be noted: HepG2 XBP1 cis-element reporter, Attagene multiplex; actives raise or lower the signal. The essentials: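 HepG2, transient MRTU transfection (cis-promoter driven), 24 h compound exposure. Total RNA → oligo(dT) RT → PCR → 6-FAM labeling → HpaI cut → CE. Bidirectional fit vs DMSO.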

Assay [8] in a line: ATG_GAL4_TRANS: Attagene TRANS-FACTORIAL HepG2 Assay for GAL4 (Internal Marker) (AID 2282976; active means hit-call score of the fitted dose curve at least 0.9, where 1 is the maximum). To be noted: HepG2 Attagene TRANS GAL4 internal marker reporter. The procedure, abridged: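 Fluorescence from capillary electrophoresis of labelled RT-PCR products quantifies reporter mRNA induction after 24 h dosing of HepG2 cells carrying transfected GAL4-UAS reporter transcription units. Vehicle DMSO serves as baseline.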

Assay [9] is described as follows: ATG_M_19_TRANS: Attagene TRANS-FACTORIAL HepG2 Assay for M19 Transcription Factor (Internal Marker) (AID 2282974; active means hit-call score of the fitted dose curve at least 0.9, where 1 is the maximum). To be noted: HepG2 Attagene TRANS-FACTORIAL M19 internal marker reporter. The essentials:
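24 h chemical exposure of transiently transfected HepG2 (MRTU library). RNA → oligo(dT) RT → PCR → 6-FAM labelling → HpaI cut → CE fluorescence. Positive-direction fit vs DMSO baseline; background internal-marker readout.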

Assay [10] deals with Steroid hormone receptor ERR1 (Homo sapiens) (UniProt P11474). Briefly: ATG_ERRa_TRANS: Attagene TRANS-FACTORIAL HepG2 Assay for human Estrogen-Related Receptor alpha (ERRa) (AID 2282971; active means hit-call score of the fitted dose curve at least 0.9, where 1 is the maximum). As to conditions: HepG2 Attagene TRANS reporter, ERRa transactivation. The procedure, abridged:
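HepG2 cells were transiently transfected with multiple GAL4-UAS reporter units, then dosed with compound for 24 h. Total RNA was reverse-transcribed, reporter cDNA PCR-amplified and fluorescently labelled, and fragments resolved by capillary electrophoresis; induction was compared with DMSO.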

Inconclusive results are not listed. Active and inactive are the calls of the source. How the source made its calls, unless noted: active means hit-call score of the fitted dose curve at least 0.9, where 1 is the maximum; inactive means score below 0.9.

Sequence of Estrogen receptor (Homo sapiens) (P03372 whole entry, looked up, the tested form may be a part): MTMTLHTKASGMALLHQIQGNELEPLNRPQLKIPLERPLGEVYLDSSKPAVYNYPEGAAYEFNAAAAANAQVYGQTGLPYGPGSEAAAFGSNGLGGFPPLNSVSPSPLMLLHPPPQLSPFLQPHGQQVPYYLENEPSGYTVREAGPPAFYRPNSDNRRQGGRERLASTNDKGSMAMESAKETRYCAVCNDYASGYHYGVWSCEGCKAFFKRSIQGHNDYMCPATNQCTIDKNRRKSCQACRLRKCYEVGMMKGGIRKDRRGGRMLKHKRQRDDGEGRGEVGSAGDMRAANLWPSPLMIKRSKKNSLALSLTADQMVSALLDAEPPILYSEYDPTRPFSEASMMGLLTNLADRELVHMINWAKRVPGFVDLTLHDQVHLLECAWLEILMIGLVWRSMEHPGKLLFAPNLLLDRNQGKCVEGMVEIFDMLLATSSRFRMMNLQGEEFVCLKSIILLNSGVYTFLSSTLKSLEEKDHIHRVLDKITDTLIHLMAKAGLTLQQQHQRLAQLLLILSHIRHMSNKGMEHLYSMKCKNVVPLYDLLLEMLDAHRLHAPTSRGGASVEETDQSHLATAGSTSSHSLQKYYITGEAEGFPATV
Sequence of Nuclear receptor subfamily 1 group I member 3 (Homo sapiens) (Q14994 whole entry, looked up, the tested form may be a part): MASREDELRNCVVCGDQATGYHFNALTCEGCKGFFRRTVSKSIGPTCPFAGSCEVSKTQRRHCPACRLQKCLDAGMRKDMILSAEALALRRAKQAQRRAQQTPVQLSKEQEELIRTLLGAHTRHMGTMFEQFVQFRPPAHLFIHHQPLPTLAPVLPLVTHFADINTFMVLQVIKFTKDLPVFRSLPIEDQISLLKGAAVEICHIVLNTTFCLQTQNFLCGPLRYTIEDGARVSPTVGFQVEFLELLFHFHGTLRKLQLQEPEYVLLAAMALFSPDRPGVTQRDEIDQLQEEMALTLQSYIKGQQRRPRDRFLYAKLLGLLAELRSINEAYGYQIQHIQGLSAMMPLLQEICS
Sequence of X-box-binding protein 1 (Homo sapiens) (P17861 whole entry, looked up): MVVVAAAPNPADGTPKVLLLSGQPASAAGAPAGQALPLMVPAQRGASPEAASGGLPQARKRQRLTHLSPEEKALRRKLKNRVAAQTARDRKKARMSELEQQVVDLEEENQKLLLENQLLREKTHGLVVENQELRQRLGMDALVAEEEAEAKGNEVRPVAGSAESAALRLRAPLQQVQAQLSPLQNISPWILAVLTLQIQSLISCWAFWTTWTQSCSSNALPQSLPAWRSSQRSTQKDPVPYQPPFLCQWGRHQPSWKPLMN
Sequence of Steroid hormone receptor ERR1 (Homo sapiens) (P11474 whole entry, looked up, the tested form may be a part): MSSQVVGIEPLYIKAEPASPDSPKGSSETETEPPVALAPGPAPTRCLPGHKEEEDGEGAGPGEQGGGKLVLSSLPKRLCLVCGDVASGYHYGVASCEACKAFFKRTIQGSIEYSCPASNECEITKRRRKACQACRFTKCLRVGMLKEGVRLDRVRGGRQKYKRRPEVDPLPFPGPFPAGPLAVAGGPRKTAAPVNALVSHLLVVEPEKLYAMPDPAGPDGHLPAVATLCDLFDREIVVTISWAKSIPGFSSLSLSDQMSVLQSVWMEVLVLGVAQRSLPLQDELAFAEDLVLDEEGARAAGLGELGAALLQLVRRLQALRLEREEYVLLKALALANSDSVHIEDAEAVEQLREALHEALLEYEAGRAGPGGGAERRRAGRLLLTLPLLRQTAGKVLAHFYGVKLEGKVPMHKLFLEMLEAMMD

Take `CC/C=C\CCOC(C)=O`: the result in assay [1], in assay [2], in assay [3], in assay [4], in assay [5] and in assay [6] was inactive. The compound was classed as inactive in [7] and in assay [8].

On to `O=P(O)(O)OCCC(F)(F)C(F)(F)C(F)(F)C(F)(F)C(F)(F)C(F)(F)F`, for which the result in assay [1], in assay [2], in assay [4], in assay [5], in assay [7] and in assay [9] was inactive. In addition, the call in assay [8] was inactive. Besides, the AC50 in [3] is 70.1 µM (active); in assay [6] it was 10.4 µM (active).

Take `FC(F)(Br)C(F)(F)C(F)(F)C(F)(F)C(F)(F)C(F)(F)Br`: the compound was called inactive in assay [1], in assay [2], in assay [3], in assay [4], in [5] and in assay [7]. In addition, in assay [8], the outcome was inactive. For the same compound, the AC50 in assay [6] is 7.26 µM (active).

Regarding `CCC(=O)OCCc1ccccc1`, the compound was called inactive in assay [1], in assay [2], in [3], in assay [4], in assay [5] and in assay [6]. Further, the outcome in assay [7], in assay [9] and in [8] was inactive.

`OCC(F)(F)C(F)(F)C(F)(F)C(F)(F)C(F)(F)C(F)F`: the compound was classed as inactive in [1], in [2], in assay [3], in assay [4], in [5] and in assay [7]. In addition, the call in [9] and in assay [8] was inactive. Also, in assay [6], the AC50 was 5.4 µM (active).

Take `COC(OC(C)=O)c1ccccc1` (stereo not drawn): the outcome in assay [1], in assay [2], in [3], in assay [4], in assay [5] and in assay [6] was inactive. For the same compound, the outcome in assay [9] was inactive.

Take `CCCCOc1ccc(N)cc1`: the call in [1], in assay [2], in assay [3], in assay [4], in assay [5] and in [6] was inactive. Further, the call in [7], in assay [9] and in assay [8] was inactive.

In the case of `CCCCOCCOCCOC(=O)CCCCC(=O)OCCOCCOCCCC`, the compound was classed as inactive in assay [1], in assay [2], in assay [3], in assay [4], in assay [5] and in [6]. The result in [7] and in assay [8] was inactive.

On to `[Co]`, for which the outcome in assay [1], in [2], in assay [3], in assay [4], in [5] and in assay [7] was inactive. The compound was classed as inactive in [9] and in assay [8]. Further, the AC50 in assay [6] is 32.5 µM (active).

On to `CC(C)=CCCC(C)CCOC(=O)C(C)C` (stereo not drawn), for which the outcome in assay [1], in assay [2], in assay [3], in [4], in assay [5] and in [6] was inactive. Moreover, the result in assay [7], in assay [9] and in assay [8] was inactive.

In the case of `O=C(O)C(F)(F)C(F)(F)C(F)(F)F`, the result in [1], in [2], in assay [3], in assay [4], in assay [5] and in [7] was inactive. Further, the compound was classed as inactive in [9] and in assay [8]. Moreover, the AC50 in assay [6] is 108 µM (active).

On to `CC(Cc1ccc(O)c(O)c1)C(C)Cc1ccc(O)c(O)c1` (stereo not drawn), for which the AC50 in [1] is 18.7 µM (active); in assay [2] it was 6.72 µM (active); in assay [4], 5.93 µM (active); in assay [6], 9.13 µM (active); in [7], 14.4 µM (active). Further, the result in assay [3], in assay [5], in [9] and in [8] was inactive.

For the compound `FC(F)(F)C(F)(F)C(F)(F)C(F)(F)C(F)(F)C(F)(F)CC1CO1` (stereo not drawn), the result in assay [1], in [2], in assay [3], in assay [4], in assay [5] and in [6] was inactive. For the same compound, the result in [7], in assay [9] and in [8] was inactive.

With `C=CC(=O)OCC(F)(F)C(F)(F)C(F)(F)C(F)(F)C(F)(F)C(F)(F)C(F)(F)F`, the outcome in assay [1], in assay [2], in assay [3], in assay [4], in [5] and in assay [7] was inactive. For the same compound, the call in assay [9] and in assay [8] was inactive. In addition, the AC50 in assay [6] is 15.6 µM (active).

On to `Nc1ccc([N+](=O)[O-])cc1O`, for which the compound was called inactive in assay [1], in assay [2], in [3], in assay [4], in [5] and in assay [6]. In addition, the result in [7], in [9] and in assay [8] was inactive.

Turning to `FC(F)(F)C(F)(F)C(F)(F)C(F)(F)CCI`, the compound was called inactive in assay [1], in [2], in [3], in [4], in assay [5] and in assay [7]. In addition, the compound was classed as inactive in [9] and in [8]. Further, the AC50 in [6] is 13.6 µM (active).

For the compound `O=C(O)C=C(C(F)(F)F)C(F)(F)F`, the compound was classed as inactive in assay [1], in assay [2], in [3], in [4], in assay [5] and in assay [6]. Further, the compound was classed as inactive in [7] and in assay [8].

Consider `CO[Si](OC)(c1ccccc1)c1ccccc1`, for which the result in assay [1], in assay [2], in assay [3], in [4], in [5] and in assay [6] was inactive. The result in [7], in [9] and in assay [8] was inactive.

As for `CCN(Cc1cccc(S(=O)(=O)O)c1)c1ccc(C(=C2C=CC(=[N+](CC)Cc3cccc(S(=O)(=O)O)c3)C=C2)c2ccc(O)cc2S(=O)(=O)[O-])cc1`, the compound was classed as inactive in [1], in assay [2], in assay [3], in assay [4], in assay [5] and in assay [6]. In addition, the compound was classed as inactive in assay [9].

Regarding `O=S(=O)(OCCOC(F)(F)F)C(F)(F)F`, the compound was called inactive in assay [1], in [2], in assay [3], in assay [4], in [5] and in assay [6]. For the same compound, the compound was classed as inactive in [7], in [9] and in assay [8].

For `O=C(C=Cc1ccccc1)OCC=Cc1ccccc1`, the compound was classed as inactive in assay [1], in assay [2], in assay [3], in [4], in assay [5] and in assay [9]. In addition, the outcome in [8] was inactive. Besides, in assay [6], the concentration at half-maximal activity (AC50) was 18 µM (active).

In the case of `Cc1cc(C)cc(O)c1`, the call in assay [1], in assay [2], in assay [3], in [4], in [6] and in assay [10] was inactive. Also, the call in assay [9] and in [8] was inactive.

For the compound `Cc1ccc(S(=O)(=O)OCC(F)(F)C(F)(F)C(F)(F)C(F)(F)C(F)(F)C(F)F)cc1`, the compound was classed as inactive in [1], in assay [2], in assay [3], in assay [4], in [5] and in assay [6]. In addition, in assay [8], the call was inactive.

Regarding `C1COCCN1`, the result in assay [1], in assay [2], in [3], in assay [4], in assay [5] and in assay [6] was inactive. The call in [9] and in assay [8] was inactive.
